# Test results: PubChem BioAssay (Tox21)
# Records with an inconclusive call do not appear. Entries that show only a call come without a potency. A number with no mark means an inactive call. Active and inactive are the calls of the source. Calls come from the whole dose curve; as a rule, active = well fitted cell-killing curve with a large enough effect in the repeat runs; inconclusive = weak or mixed curves; inactive = no such curve, though single readings can be large or run the other way.
# Assay: qHTS assay for identifying genotoxic compounds that show differential cytotoxicity against isogenic chicken DT40 cell lines with known DNA damage response pathways - Rad54/Ku70 mutant cell line (AID 743015); note: nearly all actives have a fitted effect of over 60% in size
# Conditions: DT40 Rad54/Ku70 mutant viability, CellTiter-Glo, 40 h; series mostly up to 66.8 µM
# Potency is the fitted concentration of half-maximal effect.
Compound,Potency,"activity change, negative = cytotoxicity"
C[C@H]1NCc2cc(-c3ccc4c(=O)c(C(=O)O)cn(C5CC5)c4c3OC(F)F)ccc21,inactive,–
Cl[Si](Cl)(c1ccccc1)c1ccccc1,inactive,–
CC(C)CCCCCOC(=O)CCS,inactive,–
Nc1nc(-c2ccccc2)cs1,inactive,–
Cc1cc(C(C)(C)C)cc(C)c1CC1=NCCN1,inactive,–
O=S(=O)(O)c1ccc(Nc2nc(Nc3ccc(/C=C/c4ccc(Nc5nc(Nc6ccc(S(=O)(=O)O)cc6)nc(N(CCO)CCO)n5)cc4S(=O)(=O)O)c(S(=O)(=O)O)c3)nc(N(CCO)CCO)n2)cc1,inactive,–
COc1cccc(OC)c1C(=O)O,inactive,–
C1CCC(SSC2CCCCC2)CC1,inactive,–
CC(C)(C)CC(C)(C)c1ccc(Nc2ccc(C(C)(C)CC(C)(C)C)cc2)cc1,–,9.12% [at 8.55 µM]
Cc1c(F)c(N2CCNC(C)C2)cc2c1c(=O)c(C(=O)O)cn2C1CC1 (configuration not stated),inactive,–
ClCCl,inactive,–
CN(C)Cc1ccccc1O,inactive,–
Cc1nc2n(c(=O)c1CCN1CCC(c3noc4cc(F)ccc34)CC1)CCCC2,inactive,–
Nc1ccc(Oc2ccc(Cl)cc2)cc1,59.8 µM (active),–
S=C([S-])NCCNC(=S)[S-].S=C([S-])NCCNC(=S)[S-].[Mn+2].[Zn+2],29.8 µM (active),–
COC(=O)c1ccccc1OC,inactive,–
Cc1ccc(-c2ccccc2)cc1,inactive,–
CCN(CCN)c1cccc(C)c1,inactive,–
CCCNCCC,inactive,–
CNc1ccc([N+](=O)[O-])cc1,68.7 µM (active),–
CCC(C)(CCC(C)C)C(=O)[O][Sn]([CH3])([CH3])[O]C(=O)C(C)(CC)CCC(C)C (configuration not stated),inactive,–
Cc1cc(C(C)(C)C)c(O)c(C)c1Cn1c(=O)n(Cc2c(C)cc(C(C)(C)C)c(O)c2C)c(=O)n(Cc2c(C)cc(C(C)(C)C)c(O)c2C)c1=O,inactive,–
